Screening results: PubChem, several laboratories
Cav32 inh – Cav3.2 calcium influx blockers – cell-based, Fluo-4 calcium fluorescence, FDSS, MLSMR library, primary screen. AID 449739, 2010. hit rate 4% among 100,000. Cav3.2-expressing cells; stronger effect = lower value. Voltage-dependent T-type calcium channel subunit alpha-1H (Homo sapiens), O95180. B-score at 10 µM;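 active means single-dose well whose peak fluorescence ratio is a statistical outlier from its plate by either plate-standardised score or position-corrected B-score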
CYP2C19 inhib – blockers of cytochrome P450 2C19 activity – biochemical, luminescence, ADME assay, primary screen | AID 778, 2007 | hit rate 21% among 96,000 | CYP2C19 Supersomes, luciferin-H EGE luminescence, 30 min | P33261 | inhibition, % at 5 µM;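 active means CYP2C19 inhibition above a set limit at 5 µM in the primary screen, cut at about 50% in these data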;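 further: plate controls were negative control wells for no effect and 2.5 mM tranylcypromine positive control for full effect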
Target sequence (P33261 whole entry, looked up): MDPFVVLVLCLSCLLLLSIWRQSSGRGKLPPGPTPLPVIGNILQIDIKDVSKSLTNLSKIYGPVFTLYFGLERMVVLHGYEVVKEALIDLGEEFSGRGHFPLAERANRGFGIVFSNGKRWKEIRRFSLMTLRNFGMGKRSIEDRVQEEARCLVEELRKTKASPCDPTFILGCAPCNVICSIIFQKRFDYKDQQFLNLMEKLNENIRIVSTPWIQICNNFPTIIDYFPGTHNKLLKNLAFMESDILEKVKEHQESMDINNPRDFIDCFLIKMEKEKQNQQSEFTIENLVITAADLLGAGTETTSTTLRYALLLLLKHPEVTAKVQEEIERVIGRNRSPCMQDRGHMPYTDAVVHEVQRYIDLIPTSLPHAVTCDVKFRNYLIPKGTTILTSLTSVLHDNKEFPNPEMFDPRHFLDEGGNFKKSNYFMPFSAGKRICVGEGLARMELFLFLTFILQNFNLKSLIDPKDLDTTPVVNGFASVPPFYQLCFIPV
CYP2C9 act – human CYP2C9 activators, primary screen, biochemical, luminescence. recombinant CYP2C9, luciferin-H conversion; stronger effect = higher value; factor 1 = untreated enzyme, 0 = blocked. activation factor at 5 µM. Cytochrome P450 2C9 (Homo sapiens), P11712. hit rate 1.4% among 96,000;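 active means activation factor of 2 or more for CYP2C9 at a 5 µM dose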;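 further: 0 = sulfaphenazole-blocked wells and 1 = vehicle-only wells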
CYP2C9 inhib – blockers of cytochrome P450 2C9 activity – biochemical, luminescence, ADME assay, primary screen. P11712. CYP2C9 Supersomes, luciferin-H conversion. inhibition, % at 5 µM. hit rate 20% among 96,000;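 active means blocking of liver enzyme CYP2C9 beyond about 50% at 5 µM, limit read from the data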
CYP2C19 act – human CYP2C19 activators, primary screen, biochemical, luminescence; Cytochrome P450 2C19 (Homo sapiens), P33261; recombinant CYP2C19, luciferin-H EGE luminescence; stronger effect = higher value; 0 = fully inhibited enzyme, 1 = untreated enzyme; activation factor at 5 µM; 96,000 tested, under 10 active;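 active means activation factor of at least 2 at 5 µM in the primary screen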;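 further: 0 = wells with 2.5 mM tranylcypromine and 1 = vehicle-only wells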
* marks the source's active call; other numbers are inactive results; · = no result given. Only some compounds are listed: those with a hit (about 27% of all), similar ones and a draw of the others.

SMILES	Cav32 inh	CYP2C19 inhib	CYP2C9 act	CYP2C9 inhib	CYP2C19 act
O=C(CSc1ccc2c(c1)OCCO2)NCc1ccco1	-2.5	55*	0.3	70*	0.5
O=C(Nc1cnn(Cc2ccccc2)c1)c1cc2nc(-c3ccco3)cc(C(F)(F)F)n2n1	-0.82	12	1	1	0.9
COC(=O)c1cccc(S(=O)(=O)N(Cc2ccco2)Cc2cc3ccc(OC)cc3[nH]c2=O)c1	-0.15	19	0.5	52*	0.8
CCOC(=O)c1c(C)[nH]c(C(=O)CN2CC(C)OC(C)C2)c1C (stereo not given)	-0.1	28	0.8	17	0.7
O=C(CSc1nnc(Cc2cccs2)n1-c1ccc(Cl)cc1)NCc1ccc2c(c1)OCO2	-8.5*	35	0.5	54*	0.6
C=CCN1CCN(C(c2ccccc2)c2nnnn2CCC(C)C)CC1 (stereo not given)	0.49	43	1	-2	0.6
COc1ccccc1-n1c(C)nnc1SCC(=O)Nc1cccc(C(C)=O)c1	0.64	25	0.7	31	0.7
CCn1c(SCC(=O)Nc2sc3c(c2C#N)CCCC3)nnc1-c1ccco1	0.46	15	0.4	55*	0.9
O=C(c1cccc(C(=O)N2CCN(c3ncccn3)CC2)c1)N1CCN(c2ncccn2)CC1	·	0	0.9	13	1
Oc1ccc(-c2cn3c(n2)SCC3)cc1O	0.89	22	0.6	37	0.8
Cc1ccc(C(=O)N2CCN(Cc3ccc4c(c3)OCO4)CC2)o1	-0.41	50	0.6	42	0.5
Cc1c(Cl)c([N+](=O)[O-])nn1CC(=O)NC12CC3CC(CC(C3)C1)C2	-3.8*	79*	0.8	24	0.2
COc1ccc(N(C)C(=O)CCS(=O)(=O)c2cccc3nonc23)c(OC)c1	0.47	64*	0.9	9	0.4
Cc1ccc(CNS(=O)(=O)c2ccc3oc(C(=O)O)c(C)c3c2)cc1	-2.8	-11	0.3	67*	1.1
O=S(=O)(Nc1ccn(-c2ccccc2)n1)c1ccc(Br)cc1	-2.2	72*	0	99*	0.3
O=S1(=O)CCN2C(c3ccc4c(c3)CCCC4)=CSC2=N1	0.08	-3	0.9	10	1
COc1cccc(N2CCN(c3c4c(nc5ncnn35)CCC4)CC2)c1	·	25	0.9	12	0.7
CCCCCN=C(C)c1c(O)c2ccccc2oc1=O	-0.52	88*	0.2	78*	0.1
CC1=C(C(=O)OCc2ccccc2)C(c2ccco2)C2=C(CC(C)(C)CC2=O)N1 (stereo not given)	·	63*	0.3	67*	0.4
Cc1cc(C)nc(Sc2nc(C)nc3c2oc2ccccc23)n1	0.071	42	1	0	0.6
Cc1cc(C(=O)Nc2cccc(C(=O)O)c2)c(C)o1	0.0057	37	0.8	16	0.6
Cc1occc1-c1nnc(SCC(=O)c2cc3ccccc3oc2=O)o1	-0.003	19	0.1	90*	0.8
O=C(CN1CCN(Cc2ccccc2)CC1)Nc1cccc(C(F)(F)F)c1	-6.6*	55*	0.5	51*	0.4
O=c1c(F)cn(C2CCCO2)c(=O)n1Cc1c(F)cccc1Cl (stereo not given)	0.2	92*	0.8	16	0.1
CC(=O)c1cccc(NC(=O)Cc2ccc3c(c2)CCCC3)c1	-0.84	17	2.6*	-164	0.8
SMILES	Cav32 inh	CYP2C19 inhib	CYP2C9 act	CYP2C9 inhib	CYP2C19 act
CCC(OC(=O)c1cc2sccc2n1C)C(=O)NCC1CCCO1 (stereo not given)	0.39	25	0.9	11	0.8
C=CCOC(=O)C1=C[C@H](C2CCCCC2)[C@@H](CCCO)[C@H](OCC)O1	-0.63	·	·	·	·
CCCNC(=O)N1CCN(c2nc(C(C)C)c3c(c2C#N)CC(C)(C)OC3)CC1	-0.96	87*	0.2	80*	0.1
O=c1[nH]c2cc(Cl)ccc2n1-c1ccccc1	1.1	50*	0.9	14	0.5
CCn1c(SCC(=O)c2[nH]c(C)c(C(C)=O)c2C)nnc1-c1ccccc1	1.6	77*	0.7	27	0.2
COc1ccc(CC(=O)NCc2ccccc2)cc1S(=O)(=O)N1CCOCC1	0.53	0	0.9	5	1
COc1ccc(S(=O)(=O)n2nc(OC(=O)c3ccc(C)cc3)cc2N)cc1	-0.043	1	0.2	81*	1
COc1ccccc1N1CCN(C(c2cccs2)C(C)NC(=O)c2cccs2)CC1 (stereo not given)	-3.5	·	·	·	·
CN1CC(=O)N(CC(=O)Nc2ccc(F)cc2)c2ccccc2C1=O	0.0098	4	1	4	1
CC(Sc1nnc(CNc2cccc3ccccc23)n1-c1ccccc1)C(=O)N/N=C/c1ccco1 (stereo not given)	-1.6	15	0.9	13	0.8
Cc1cc(C(=O)NNC(=S)NC(C)c2ccccc2)c2ccccc2n1 (stereo not given)	0.27	-4	0.4	55*	1
Cc1ccc(C)c(-n2nnnc2SCC(=O)c2ccc3c(c2)NC(=O)CO3)c1	-0.68	56*	2.5*	-154	0.4
Cc1ccc(Nc2nc(-c3sc(NC(=O)c4ccco4)nc3C)cs2)cc1	-0.05	22	0.7	28	0.8
CCOc1ccccc1N(CC(=O)Nc1cccnc1)S(C)(=O)=O	-1.1	15	0.8	16	0.8
N#CC1=C(N)NC(SCc2ccc(Cl)cc2)=C(C#N)C12CCCCC2	-4.1*	100*	0	100*	0
O=C(O)C1(c2cccc(Cl)c2)CCC1	-0.74	-1	0.9	8	1
CCc1nc(SCC(=O)N2CCN(C(=O)c3ccco3)CC2)c2c3c(sc2n1)CCCC3	-3.8	11	0.4	59*	0.9
c1cncc(CSc2nnc(-c3cccnc3)n2Cc2ccco2)c1	0.28	10	0.7	29	0.9
CC(C)N(CCNC(=O)c1cn(C)c2ccc(S(=O)(=O)N(C)C)cc2c1=O)Cc1ccccc1	1.2	11	0.5	51*	0.9
COc1ccc(CC(=O)Nc2cccc(/C(C)=N/NC(=O)c3cccc([N+](=O)[O-])c3)c2)cc1	-2.4	1	0.6	38	1
CN1C(C(=O)Nc2ccccn2)=C(O)c2sccc2S1(=O)=O	-0.11	·	·	·	·
COc1ccc(OC)c(C2C(C#N)=C(N)Oc3c2c(C)nn3-c2ccc(C)cc2)c1 (stereo not given)	0.11	13	0.5	48	0.9
NS(=O)(=O)c1cccnc1Nc1cccc(C(F)(F)F)c1	-1.3	34	0.2	78*	0.7
Clc1ccc(OCCSc2nnnn2C2CCCCC2)cc1	-0.011	-12	1.1	-9	1.1
Cc1cccc(N2CCN(C(=O)CCc3nc4ccccc4[nH]3)CC2C)c1 (stereo not given)	-0.48	75*	0.4	56*	0.2
COC(=O)[C@@H]1C[C@@]2(O)[C@@H](O)[C@@H](O)[C@@H](O)C[C@H]2N1Cc1cc(OC)cc(OC)c1	-0.039	·	·	·	·
Cc1ccc(-c2onc3ccc(C4(C)OCCO4)cc23)cc1	0.56	60*	0.5	54*	0.4
